Measurements published in PubChem BioAssay AID1159580 (chemical genetic matrix, 2015).
Where “and” joins values, the source holds several entries; their conditions need not be identical. Equal values may be shown once. Hit rate of the full screen: of about 5,500 compounds, about 2,000 (36%) were called active. Inconclusive results (about 18%) are left out. Rule as the data show it: active = normalized growth mostly below about 0.91 (no sharp cut-off); inconclusive = no clear call, values can overlap the other calls; inactive = mostly above about 0.92. The list shows a part of the results.

Assay: chemical genetic growth profiling, strain panel (AID 1159580);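 also: tested at 20 µM; growth read once vehicle control cultures reached saturation at 30 °C; 1 = growth at the plate median or of vehicle wells; lower values mean less growth of the strain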
Details: S. cerevisiae deletion strains, growth OD
[1] = locus YGR078C, strain PAC10, active compounds read low
[2] = locus YNL153C, strain GIM3, active compounds read low

Measured: normalized growth

Cn1c(=O)c2[nH]c(-c3ccc(S(=O)(=O)O)cc3)nc2n(C)c1=O
inactive: locus YAL040C, strain CLN3, active compounds read low 1.01 | locus YCL061C, strain MRC1 (second series), active compounds read low 1.01 | locus YER002W, strain NOP16, active compounds read low 1.01 | [1] 1.01 | [2] 1.03 | locus YNL175C, strain NOP13, active compounds read low 1.01 | locus YNL197C, strain WHI3, active compounds read low 0.993 | locus YNL224C, strain SQS1, active compounds read low 1 | locus YOR083W, strain WHI5 (second series), active compounds read low 0.98 | locus YPL055C, strain LGE1, active compounds read low 1 | locus YPL241C, strain CIN2, active compounds read low 1.02

COC(=O)CC1C(C)(C)C(OC(C)=O)[C@@H]2[C@@H](OC(C)=O)[C@]34O[C@@]2(O)[C@]1(C)C3CC[C@]1(C)C4=CC(=O)O[C@H]1c1ccoc1 (stereo not given in full)
inactive: locus YAL013W, strain DEP1, active compounds read low 1.02 | locus YAL021C, strain ccr4, active compounds read low 1.03 | locus YAL026C, strain drs2, active compounds read low 0.991 | locus YAL030W, strain snc1, active compounds read low 1.01 | locus YBL061C, strain skt5, active compounds read low 0.998 | locus YBR009C, strain hhf1, active compounds read low 1.03 | locus YBR021W, strain FUR4, active compounds read low 1.04 | locus YBR023C, strain chs3, active compounds read low 1.01 | locus YBR171W, strain sec66, active compounds read low 1 | locus YBR229C, strain ROT2, active compounds read low 0.96 | locus YBR231C, strain swc5, active compounds read low 1.01 | locus YBR279W, strain paf1, active compounds read low 1.01 | locus YCL011C, strain gbp2, active compounds read low 1.01 | locus YCL016C, strain dcc1, active compounds read low 1.02 | locus YCL029C, strain bik1, active compounds read low 1.02 | locus YCL061C, strain MRC1, active compounds read low 1.01 | locus YCL069W, strain vba3, active compounds read low 1.01 | locus YCR088W, strain abp1, active compounds read low 1.01 | locus YDL005C, strain med2, active compounds read low 0.991 | locus YDL035C, strain GPR1, active compounds read low 0.98 | locus YDL040C, strain nat1, active compounds read low 1.02 | locus YDL074C, strain BRE1, active compounds read low 1.03 | locus YDL101C, strain DUN1, active compounds read low 1.02 | locus YDL134C, strain PPH21, active compounds read low 1.05 | locus YDL185W, strain tfp1, active compounds read low 0.977 | locus YDL192W, strain arf1, active compounds read low 0.983 | locus YDR001C, strain nth1, active compounds read low 1.01 | locus YDR069C, strain doa4, active compounds read low 1.02 | locus YDR101C, strain arx1, active compounds read low 0.975 | locus YDR137W, strain rgp1, active compounds read low 0.93 | locus YDR150W, strain NUM1, active compounds read low 1.01 | locus YDR159W, strain sac3, active compounds read low 1 | locus YDR162C, strain NBP2, active compounds read low 1 | locus YDR195W, strain ref2 1.01 | locus YDR297W, strain sur2, active compounds read low 1.02 | locus YDR318W, strain mcm21, active compounds read low 0.997 | locus YDR334W, strain swr1, active compounds read low 1.01 | locus YDR335W, strain msn5, active compounds read low 1.01 | locus YDR388W, active compounds read low 1.02 | locus YDR392W, strain spt3, active compounds read low 1.07 | locus YDR502C, strain sam2, active compounds read low 1.03 | locus YEL003W, strain gim4, active compounds read low 1.01 | locus YEL037C, strain rad23, active compounds read low 1 | locus YEL061C, strain CIN8 (second series), active compounds read low 1 | locus YEL061C, strain CIN8, active compounds read low 1 | locus YER015W, strain faa2, active compounds read low 1.01 | locus YER016W, strain bim1, active compounds read low 1.01 | locus YER110C, active compounds read low 0.998 | locus YER111C, strain swi4, active compounds read low 0.988 | locus YER155C, strain BEM2 (second series), active compounds read low 1.05 | locus YER155C, strain BEM2, active compounds read low 1.01 | locus YER167W, strain BCK2, active compounds read low 0.991 | locus YFR010W, strain ubp6, active compounds read low 1 | locus YGL078C, strain dbp3, active compounds read low 1.01 | locus YGL086W, strain mad1, active compounds read low 1.02 | locus YGL167C, strain pmr1, active compounds read low 1.01 | locus YGL173C, strain kem1, active compounds read low 1 | locus YGL227W, strain vid30, active compounds read low 1 | locus YGL240W, strain doc1, active compounds read low 1.01 | locus YGL248W, strain PDE1, active compounds read low 1.03 | locus YGL253W, strain hxk2, active compounds read low 0.953 | [1] 1.05 | locus YGR135W, strain pre9, active compounds read low 1.08 | locus YGR252W, strain gcn5, active compounds read low 1.09 | locus YHR013C, strain ard1, active compounds read low 1.02 | locus YHR027C, strain rpn1, active compounds read low 1.01 | locus YHR030C, strain SLT2, active compounds read low 1.03 | locus YHR079C, strain IRE1 (second series), active compounds read low 0.989 | locus YHR079C, strain IRE1, active compounds read low 1.04 | locus YHR094C, strain hxt1, active compounds read low 1 | locus YHR129C, strain ARP1, active compounds read low 1.02 | locus YHR142W, strain chs7, active compounds read low 0.983 | locus YHR200W, strain rpn10, active compounds read low 1.03 | locus YIL066C, strain RNR3, active compounds read low 0.979 | locus YIL073C, strain SPO22, active compounds read low 0.988 | locus YIL125W, strain kgd1, active compounds read low 0.991 | locus YIR030C, strain dcg1, active compounds read low 0.996 | locus YJL092W, strain hpr5, active compounds read low 1.01 | locus YJL095W, strain BCK1 (second series), active compounds read low 0.999 | locus YJL095W, strain BCK1, active compounds read low 1.07 and 1.02 | locus YJL115W, strain asf1, active compounds read low 0.998 | locus YJL129C, strain trk1, active compounds read low 0.984 | locus YJL134W, strain LCB3, active compounds read low 0.996 | locus YJL154C, strain vps35, active compounds read low 1.02 | locus YJL164C, strain tpk1, active compounds read low 1 | locus YJL166W, strain qcr8, active compounds read low 1.01 | locus YJL168C, strain set2, active compounds read low 1.02 | locus YJL187C, strain SWE1 (second series), active compounds read low 1.04 | locus YJR066W, strain TOR1, active compounds read low 0.963 | locus YKL009W, strain mrt4, active compounds read low 0.921 | locus YKL068W, active compounds read low 0.99 | locus YKL085W, strain MDH1 (second series), active compounds read low 1.01 | locus YKL085W, strain MDH1, active compounds read low 1.01 | locus YKL160W, strain elf1, active compounds read low 1.01 | locus YKL190W, strain CNB1, active compounds read low 1 | locus YKR001C, strain vps1, active compounds read low 0.978 | locus YKR026C, strain gcn3, active compounds read low 1.01 | locus YKR091W, strain srl3, active compounds read low 1.01 | locus YLL001W, strain dnm1, active compounds read low 1 | locus YLL026W, active compounds read low 0.999 | locus YLL041C, strain sdh2, active compounds read low 0.998 | locus YLR027C, strain aat2, active compounds read low 1.01 | locus YLR039C, strain RIC1, active compounds read low 0.934 | locus YLR058C, strain SHM2, active compounds read low 0.988 | locus YLR102C, strain apc9, active compounds read low 1.01 | locus YLR113W, strain HOG1, active compounds read low 0.998 | locus YLR221C, strain rsa3, active compounds read low 1.03 | locus YLR258W, strain gsy2, active compounds read low 1 | locus YLR262C, strain YPT6 (second series), active compounds read low 0.963 | locus YLR262C, strain YPT6, active compounds read low 0.899 | locus YLR268W, strain sec22, active compounds read low 0.983 | locus YLR320W, strain mms22, active compounds read low 1.01 | locus YLR330W, strain CHS5, active compounds read low 1.01 | locus YLR342W, strain FKS1 (second series), active compounds read low 1.06 | locus YLR342W, strain FKS1, active compounds read low 1.01 | locus YLR357W, strain rsc2, active compounds read low 1.06 | locus YLR370C, strain arc18, active compounds read low 1.03 | locus YLR371W, strain rom2, active compounds read low 1.01 | locus YLR384C, strain iki3, active compounds read low 0.99 | locus YLR418C, strain cdc73, active compounds read low 1.07 | locus YML016C, strain PPZ1, active compounds read low 1.01 | locus YML032C, strain rad52, active compounds read low 0.991 | locus YML120C, strain ndi1, active compounds read low 1.03 | locus YML124C, strain tub3, active compounds read low 0.997 | locus YMR058W, strain fet3, active compounds read low 1.01 | locus YMR078C, strain ctf18, active compounds read low 0.998 | locus YMR125W, strain sto1, active compounds read low 1.02 | locus YMR129W, active compounds read low 0.996 | locus YMR205C, strain PFK2, active compounds read low 1.02 | locus YMR223W, strain ubp8, active compounds read low 1.03 | locus YMR231W, strain pep5, active compounds read low 0.994 | locus YMR307W, strain GAS1, active compounds read low 1.02 | locus YNL067W, strain RPL9B, active compounds read low 1.05 | locus YNL071W, strain lat1, active compounds read low 1.01 | locus YNL128W, strain TEP1, active compounds read low 0.97 | [2] 1.05 | locus YNL183C, strain NPR1, active compounds read low 0.978 | locus YNL209W, strain ssb2, active compounds read low 1.02 | locus YNL233W, strain BNI4, active compounds read low 1.08 | locus YNL248C, strain rpa49, active compounds read low 0.999 | locus YNL250W, strain rad50, active compounds read low 1 | locus YNL271C, strain bni1, active compounds read low 1 | locus YNL298W, strain CLA4, active compounds read low 1.01 | locus YNL307C, strain MCK1, active compounds read low 1.01 | locus YNL322C, strain KRE1 (second series), active compounds read low 1.01 | locus YNR049C, strain mso1, active compounds read low 1.01 | locus YNR052C, strain pop2, active compounds read low 1.06 | locus YOL012C, strain htz1 1.16 | locus YOL147C, strain pex11, active compounds read low 1 | locus YOR001W, strain rrp6, active compounds read low 1.02 | locus YOR061W, strain CKA2, active compounds read low 0.946 | locus YOR069W, strain VPS5, active compounds read low 1.01 | locus YOR070C, strain gyp1, active compounds read low 1.01 | locus YOR080W, strain dia2, active compounds read low 1 | locus YOR083W, strain WHI5, active compounds read low 1.01 | locus YOR106W, strain vam3, active compounds read low 1.02 | locus YOR136W, strain idh2, active compounds read low 1.02 | locus YOR144C, strain elg1, active compounds read low 1 | locus YOR184W, strain ser1, active compounds read low 0.957 | locus YOR231W, strain MKK1, active compounds read low 0.995 | locus YOR265W, strain rbl2, active compounds read low 1 | locus YOR270C, strain vph1, active compounds read low 0.806 | locus YOR290C, strain snf2, active compounds read low 1.01 | locus YOR316C, strain cot1, active compounds read low 1.01 | locus YPL051W, strain arl3, active compounds read low 1.02 | locus YPL078C, strain atp4, active compounds read low 1 | locus YPL106C, strain sse1, active compounds read low 1.06 | locus YPL240C, strain hsp82, active compounds read low 1.01 | locus YPL256C, strain CLN2, active compounds read low 1.04 | locus YPR119W, strain clb2, active compounds read low 1 | locus YPR141C, strain kar3, active compounds read low 0.979 | locus YPR163C, strain tif3, active compounds read low 1.01 | locus YPR167C, strain met16, active compounds read low 1.01 | strain wtn01, active compounds read low 0.982
